Experimental data as given in PubChem BioAssay AID652231 (Johns Hopkins Ion Channel Center, 2013).
Screen size: about 2,300 compounds; about 55 (2%) were called active.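 Rule for the calls: active = duplicate-averaged calcium signal over 20% of the ionomycin maximum, relative to buffer baseline; inactive = the rest.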 What follows is part of a selection rich in actives, with near analogues and random picks from the rest.

Assay: compound-evoked intracellular calcium rise – cell-based, counter-screen for TMEM16A inhibitor project, confirmation (AID 652231);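 for calcium response (% of ionomycin): each well's signal is peak minus trough fluorescence divided by its pre-addition baseline; 0% = buffer wells and 100% = ionomycin wells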
Details: TMEM16A/YFP HEK293, Fluo4 calcium mobilization, at 10 µM; active compounds read high

| Compound | calcium response (% of ionomycin) |
| --- | --- |
| COc1ccc(CN(C)C(=O)CC(c2ccccc2)c2ccccc2)cc1 | inactive |
| CCOC(=O)C1CCN(c2ncnc3c2oc2ccc(Br)cc23)CC1 | inactive |
| Cc1cccc(-n2c(SCC(N)=O)nc3c(c2=O)C2(CCCCC2)Cc2ccccc2-3)c1 | inactive |
| CC(=O)c1cc(CN2CCC(C(=O)Nc3cccc(-c4cscn4)c3)CC2)cs1 | inactive |
| O=C(NCCc1ccc2c(c1)OCCO2)c1cc2ccccc2o1 | inactive |
| Cc1nc(CNS(=O)(=O)c2ccc(Oc3ccccc3)cc2)cs1 | inactive |
| CCCc1cc(=S)n2c([nH]c3ccccc32)c1C#N | inactive |
| CCCCCc1ccc(-c2ccc(C(=O)O)cc2)nc1 | inactive |
| CN(c1cccc(NC(=O)c2ccc(CN3CCc4ccccc4C3)cc2)c1)S(C)(=O)=O | inactive |
| O=C(CSCc1ccc(Cl)cc1)N1CCN(Cc2ccc3c(c2)OCO3)CC1 | inactive |
| CCn1nccc1C(=O)Nc1ccc(S(=O)(=O)NC23CC4CC(CC(C4)C2)C3)cc1 | inactive |
| CCCCn1ccnc1C(=O)c1cccc(S(=O)(=O)N2c3ccccc3CC2C)c1 (centres undefined) | inactive |
| CN(Cc1cccnc1)C(=O)c1cc(COc2ccc3ncccc3c2)on1 | inactive |
| Cc1ccc(NC(=O)CN(C)CC(=O)Nc2cccc(F)c2)cc1[N+](=O)[O-] | inactive |
| CN1c2ccc(C=O)c3c(C=O)ccc(c23)N(C)C1(C)C | 64.5% (active) |
| Cn1c(CN2CCOCC2)nc2cc(NC(=O)c3ccc(Cl)cc3)ccc21 | inactive |
| O=c1cc(C(F)(F)F)[nH]c(=O)n1C1CCCCC1 | inactive |

| Compound | calcium response (% of ionomycin) |
| --- | --- |
| COc1ccc(S(=O)(=O)NCCCCOc2ccc(Cl)cc2)cc1 | inactive |
| S=C(NCc1cccs1)Nc1ccc(Cl)cc1 | inactive |
| C=C(C)Cn1c(C)cc(C)c(S(=O)(=O)c2ccccc2C)c1=O | inactive |
| CCCC(=O)Nc1ccccc1N1CCN(C(=O)c2ccccc2)CC1 | inactive |
| CC(NC(=O)c1ccco1)C(=O)Nc1nc(-c2ccccn2)cs1 (centres undefined) | inactive |
| COc1ccc(Cl)cc1NC(=O)CCS(=O)(=O)c1cc2c(cc1C)NC(=O)CO2 | inactive |
| COc1cc(CC(=O)Nc2nc(-c3ccc(F)c(F)c3)cs2)cc(OC)c1OC | inactive |
| Cc1nc(C)c(-c2csc(NCCc3ccccc3)n2)s1 | inactive |
| COc1cccc(CNS(=O)(=O)c2ccc3c(c2)CC(C)N3C(=O)C2CCC2)c1 (centres undefined) | inactive |
| O=C1c2ccccc2C(Nc2ccc3c(c2)OCCO3)N1Cc1ccco1 (centres undefined) | inactive |
| c1ccc(-c2nnc(SCc3nc4ccccc4[nH]3)o2)cc1 | inactive |
| CC(=O)c1c(C)[nH]c(C(=O)COC(=O)c2cccc(S(=O)(=O)N(C)c3ccccc3)c2)c1C | inactive |
| N#CC1=C(SCc2ccccc2)NC(=O)C(C#N)C12CCCC2 (centres undefined) | inactive |
| CCc1cc2c(N3CCN(c4nnc(CC)s4)CC3)ncnc2s1 | inactive |
| Cc1ccc(NC(=O)C(C)c2cccc(C(=O)c3ccccc3)c2)cc1 (centres undefined) | 20.5% (active) |
| CN(C)c1cc[n+](Cc2ccccc2)cc1 | inactive |
| Cc1ccc(-n2ncc3c(N4CCN(c5ccc(F)cc5)CC4)ncnc32)c(C)c1 | inactive |
